From PubChem
FAS-TE inh = FAS thioesterase (human) inhibition | P49327 | recombinant FAS-TE, OMFH fluorogenic substrate, fluorescence endpoint | inhibition, % at 15 µM | 360,000 compounds, 0.67% hits;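 active = compounds whose normalised, plate-corrected inhibition of enzyme fluorescence in the single-dose primary screen is 50% or more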
PfG6PD inh = PfG6PD (Plasmodium falciparum) enzyme inhibition; 350,000 compounds, 0.78% hits; inhibition, % at 20 µM; AID 504690; PfGluPho enzyme, NADPH resazurin-diaphorase fluorescence;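 active = inhibition reaching at least a set limit at 20 µM in the primary screen, cut at about 59% in these data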
proKLK7 act = proKLK7 (human) activation, primary screen; P49862; purified proKLK7, EDANS-DABCYL substrate fluorescence; 100% is mature enzyme control, 0% vehicle; activation, % at 7 µM; 370,000 compounds, 0.9% hits; AID 652039;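 active = activation above the mean of all tested compounds plus 3 SD, computed per campaign excluding outliers beyond control limits, cut at about 13% in these data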
Neddyl block = cullin neddylation inhibition; P61081+Q13564; TR-FRET cullin neddylation, biochemical; calls only at 25 µM; 360,000 compounds, 0.58% hits; in the data active = inhibition above about 36%
Target sequence (P61081 whole entry, looked up): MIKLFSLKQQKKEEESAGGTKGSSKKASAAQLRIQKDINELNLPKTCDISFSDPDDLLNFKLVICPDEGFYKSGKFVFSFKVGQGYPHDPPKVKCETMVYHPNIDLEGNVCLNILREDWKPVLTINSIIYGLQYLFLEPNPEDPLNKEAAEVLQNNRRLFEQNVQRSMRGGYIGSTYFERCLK
Target sequence (Q13564 whole entry, looked up): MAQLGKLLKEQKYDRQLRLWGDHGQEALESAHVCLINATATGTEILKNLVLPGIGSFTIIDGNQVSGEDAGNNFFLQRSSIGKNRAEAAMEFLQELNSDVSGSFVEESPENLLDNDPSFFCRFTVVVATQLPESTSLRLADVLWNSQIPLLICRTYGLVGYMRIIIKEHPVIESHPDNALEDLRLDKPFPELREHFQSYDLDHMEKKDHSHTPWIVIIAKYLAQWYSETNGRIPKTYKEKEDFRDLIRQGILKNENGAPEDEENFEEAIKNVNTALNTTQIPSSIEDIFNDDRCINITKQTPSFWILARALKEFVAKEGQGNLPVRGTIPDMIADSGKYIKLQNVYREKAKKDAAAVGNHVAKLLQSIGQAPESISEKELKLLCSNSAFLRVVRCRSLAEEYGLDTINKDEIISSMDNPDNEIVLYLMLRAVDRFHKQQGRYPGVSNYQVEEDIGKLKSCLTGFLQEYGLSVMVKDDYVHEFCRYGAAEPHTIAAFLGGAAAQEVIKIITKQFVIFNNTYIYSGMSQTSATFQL
proKLK7 act conf = proKLK7 activation, confirmation; shares compounds with proKLK7 act; purified proKLK7, EDANS-DABCYL substrate fluorescence; scaled: vehicle 0, mature enzyme 100; activation, % at 7 µM; 3,200 compounds, 68% hits; AID 686949;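 active = activation, as change over the incubation, above the mean of all tested compounds plus 3 SD, cut at about 13% in these data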
EDANS interfere = fluorescence interference counter-screen for KLK7 activators; shares compounds with proKLK7 act; EDANS-DABCYL substrate fluorescence interference, no enzyme, 4 h; solvent 0%, active enzyme control 100%; activation, % at 7 µM; 3,200 compounds, 80% hits; AID 686952;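 active = activation above the all-compound mean plus 3 SD, ignoring values outside control-based bounds, cut at about 4.8% in these data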;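 note: value is the 4 h activation minus the activation read at time zero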
EDANS interf = EDANS fluorescence interference in dose response, no enzyme; shares compounds with proKLK7 act; EDANS-DABCYL peptide fluorescence interference; EC50, µM; 250 compounds, 20% hits;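 active = compounds that raise the fluorescence signal in this interference counterscreen, with EC50 at or below 10 µM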;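 note: intact quenched peptide substrate alone read at 355 nm excitation and 520 nm emission; signal is fluorescence gain from T0 to T4 after four hours at room temperature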
Large screens that a line does not name were inactive (follow-up assays come after a bar, where shown). An excerpt weighted towards active compounds, which were near 2.7% of everything screened.

Nc1c(C(=O)OCC(=O)Nc2ccc(Cl)cc2[N+](=O)[O-])[nH]c(=O)[nH]c1=O	proKLK7 act 14 | proKLK7 act conf 136 | EDANS interfere 137
CC(=O)Oc1ccc2c3c(c(=O)oc2c1)CCCC3	proKLK7 act 495 (not shown: Neddyl block) | proKLK7 act conf 688 | EDANS interfere 685
CCN1CCN(Cc2c(O)ccc3c(C)cc(=O)oc23)CC1	proKLK7 act 44 (not shown: Neddyl block) | proKLK7 act conf 71 | EDANS interfere 73
CN1CCCCC1(C)C(=O)NCc1ccc(F)cc1 (stereo unspecified)	none (no result: PfG6PD inh)
COCCCn1c(C(=O)N2CCOCC2)cc2c(=O)n3cccc(C)c3nc21	proKLK7 act 19 (not shown: Neddyl block) | proKLK7 act conf 17 | EDANS interfere 18
Cc1ccccc1-c1c(C)oc2cc(O)ccc2c1=O	proKLK7 act 58 (not shown: Neddyl block) | proKLK7 act conf 71 | EDANS interfere 74
CC(C)C[C@@]12C(=O)N(c3cccc(F)c3)C(=O)N1[C@H](c1ccc(Br)cc1)[C@@H]1C(=O)N(C(C)(C)C)C(=O)[C@@H]12	none
CC(=O)c1c[nH]c(C(=O)NCC2CCCO2)c1 (stereo unspecified)	proKLK7 act 40 | proKLK7 act conf inactive | EDANS interfere inactive
COc1cc(-c2ccc3oc(-c4cccc(C)c4)c(C#CC4(O)CCCCC4)c3c2)cc(OC)c1OC	proKLK7 act 83 (not shown: Neddyl block) | proKLK7 act conf inactive | EDANS interfere inactive
CC(C)(C)S(=O)N1C[C@H]2CC(=O)C(CCO)=C2[C@@H]1CCO (stereo partly specified)	none (no result: FAS-TE inh, PfG6PD inh, Neddyl block)
FC(F)(F)c1ccc2c(c1)NCC1CCCN21 (stereo unspecified)	proKLK7 act 68 (not shown: Neddyl block) | proKLK7 act conf 46 | EDANS interfere 47
CCc1c(-c2ccc(Br)cc2)ncn1Cc1cccc(-c2ccccc2)c1	none (no result: FAS-TE inh, PfG6PD inh)
CC1(C)Oc2cc3oc(=O)ccc3c3c2C2C1CCC(C)(O3)C2O (stereo unspecified)	proKLK7 act 16 (not shown: PfG6PD inh, Neddyl block) | proKLK7 act conf 24 | EDANS interfere 31
CCN(CC)C(=O)[C@H]1C[C@H](CC(=O)NC(C)(C)C)C(=O)N2CCc3c([nH]c4cc(-c5ccco5)ccc34)[C@]12C	proKLK7 act 109 (not shown: Neddyl block) | proKLK7 act conf 57 | EDANS interfere 65
CCn1c2ccccc2c2cc(NC(=O)COC(=O)c3cc(F)cc(F)c3)ccc21	none (no result: FAS-TE inh, PfG6PD inh, Neddyl block)
Cc1cccn2c(=O)c3cc(C(=O)N4CCOCC4)n(C)c3nc12	proKLK7 act 20 (not shown: Neddyl block) | proKLK7 act conf 46 | EDANS interfere 35 | EDANS interf inactive
N=c1c(C(=O)NCCN2CCOCC2)cc2c(=O)n3ccccc3nc2n1CCc1ccccc1	proKLK7 act 24.3 (not shown: Neddyl block) | proKLK7 act conf inactive | EDANS interfere 10.5
CC(C)Oc1ccc2c3c(c(=O)oc2c1)CCC3	none (not shown: Neddyl block)
COc1ccc(CCNC(=O)Cn2ncc3c2-c2cc(C)ccc2OC3)cc1	none (no result: FAS-TE inh, PfG6PD inh, Neddyl block)
CCc1cc2c(=O)c(-c3nc4ccccc4[nH]3)coc2c(CN2CCCCC2)c1O	none
CCOC(=O)c1c(-c2ccccc2)oc2ccc(O)c(CN3CCN(C)CC3)c12	none
COc1ccc(-c2nc3c(Cl)cc(C(F)(F)F)cn3c2Cc2cccc(F)c2)cc1OC	none (no result: PfG6PD inh)
CC(C)n1c(=NC(=O)c2ccco2)c(C#N)cc2c(=O)n3ccccc3cc21	proKLK7 act 45 (not shown: Neddyl block) | proKLK7 act conf 22 | EDANS interfere 19
CCn1c(SCC(=O)Nc2ccc(C(N)=O)cc2)nc2sc(C)c(C)c2c1=O	none (no result: FAS-TE inh, PfG6PD inh, Neddyl block)
Cc1ccc(C(c2c(NC(=O)c3ccco3)sc(C)c2C)N2CCOCC2)cc1 (stereo unspecified)	none (not shown: Neddyl block)
COc1ccccc1OCCOc1ccccc1/C=N/n1cnnc1	none
COc1ccccc1NC1=C(C)C(=O)CC1	none
O=C(Nc1ccc2c(c1)C(=O)NC2=O)c1ccccc1	none (not shown: Neddyl block)
O=C1c2ccccc2NC(c2ccc(F)cc2)N1Cc1ccco1 (stereo unspecified)	proKLK7 act 15 (not shown: Neddyl block) | proKLK7 act conf inactive | EDANS interfere 19
O=c1oc2c(CN3CCOCC3)c(O)ccc2c2c1CCC2	proKLK7 act 70 (not shown: Neddyl block) | proKLK7 act conf 68 | EDANS interfere 72
COc1c(N2CCN[C@H](C)C2)c(F)cc2c(=O)c(C(=O)O)cn(C3CC3)c12	none (no result: FAS-TE inh, proKLK7 act, Neddyl block)
COC(=O)c1cc(C(c2ccccc2O)C2CCC(C)(C)O2)n2ccccc12 (stereo unspecified)	proKLK7 act 36 (no result: FAS-TE inh, PfG6PD inh, Neddyl block) | proKLK7 act conf inactive | EDANS interfere inactive
CC1=CC2=C(C=O)C(=O)C(C)(O)C(O)C2=CO1 (stereo unspecified)	proKLK7 act 21 | proKLK7 act conf 29 | EDANS interfere 27
CCOC(=O)c1cc2c(=O)n3cccc(C)c3nc2n(CC(C)C)c1=NC(=O)c1ccco1	proKLK7 act 74 (not shown: Neddyl block) | proKLK7 act conf inactive | EDANS interfere 5.7
C=C(C)Cn1c2ccc(NC(=O)NCC)cc2c(=O)n1C	proKLK7 act 39 (not shown: PfG6PD inh, Neddyl block) | proKLK7 act conf 53 | EDANS interfere 58
COc1cccc(N2CCN(C(=O)COc3cc(=O)n(C)c4ccccc34)CC2)c1	none (no result: FAS-TE inh, PfG6PD inh, Neddyl block)
Cc1ccc(NC(=O)Cn2c(/C=C/c3ccccc3)nc3ccccc32)cc1C	proKLK7 act 29 (not shown: Neddyl block) | proKLK7 act conf 49 | EDANS interfere 43
COc1ccc2cc3cc(C(=O)NCc4ccc5c(c4)OCO5)oc3nc2c1	none (not shown: Neddyl block)
CN(Cc1ccccc1)C(=O)OCc1cn(Cc2ccc(F)c(F)c2)nn1	none (no result: FAS-TE inh, PfG6PD inh, Neddyl block)
CC1CCN(CCCNC(=O)c2cc3c(s2)-c2ccccc2OC3)CC1	proKLK7 act 75 | proKLK7 act conf 74 | EDANS interfere 74
C=CCn1c(=N)c(C(=O)NCCCOC)cc2c(=O)n3cc(C)ccc3nc21	proKLK7 act 143 | proKLK7 act conf 58 | EDANS interfere 62
Cc1ccc(S(=O)(=O)c2cc3c(=O)n4ccccc4nc3n(CC3CCCO3)c2=N)cc1C (stereo unspecified)	none (not shown: Neddyl block)
CC(C)N1CCCCC(NC(=O)c2c(F)cccc2F)C1=O (stereo unspecified)	none (no result: FAS-TE inh, PfG6PD inh, Neddyl block)
O=c1[nH]cnc2sc3c(c12)CN(Cc1ccccc1)CC3	none (not shown: proKLK7 act, Neddyl block)
Cc1cc(C(=O)N2CCCC(N3CCN(c4ccccc4C)CC3)C2)no1 (stereo unspecified)	none
c1ccc(CCNc2ccnc3cc4ccccc4cc23)cc1	proKLK7 act 32 (not shown: Neddyl block) | proKLK7 act conf inactive | EDANS interfere inactive
O=C1c2ccccc2NC(c2ccccc2)N1Cc1ccco1 (stereo unspecified)	proKLK7 act 17 (not shown: Neddyl block) | proKLK7 act conf 17 | EDANS interfere 7.5 | EDANS interf inactive
COc1ccc(Cc2c(-c3ccc(Cl)cc3)nc3c(C)cc(Br)cn23)c(C)c1	none (no result: PfG6PD inh)
Cc1cccn2c(=O)c3cc(C(=O)NCC4CCCO4)c(=N)n(Cc4cccnc4)c3nc12 (stereo unspecified)	proKLK7 act 148 | proKLK7 act conf 49 | EDANS interfere 60
O=C(N/N=C/c1ccccn1)c1cc(-c2ccc(Cl)cc2)nc2ccccc12	none
